LANA DNA inh: inhibitors of KSHV LANA C-terminal domain DNA binding | MBP-C-LANA/FAM-LBS DNA binding, fluorescence polarization | inhibition, % at 9 µM | 340,000 compounds, 0.078% hits;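 active = highest replicate inhibition at or above 60% at 9 µM, even if other replicates fall short; inactive = all replicates below 60% inhibition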;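 note: 0% = neutral control wells and 100% = 4 µM acridine orange control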
LANA-H2B inh: blocks KSHV LANA binding to histone H2A/H2B; Q9QR71; cell-free LANA-H2A/H2B peptide, fluorescence polarization; inhibition, % (test concentration not listed); 320,000 compounds, 0.6% hits; AID 2629; in the data active = inhibition mostly above about 10%, no sharp cut-off; inactive = mostly below about 6.7%
Target sequence (Q9QR71 whole entry, looked up): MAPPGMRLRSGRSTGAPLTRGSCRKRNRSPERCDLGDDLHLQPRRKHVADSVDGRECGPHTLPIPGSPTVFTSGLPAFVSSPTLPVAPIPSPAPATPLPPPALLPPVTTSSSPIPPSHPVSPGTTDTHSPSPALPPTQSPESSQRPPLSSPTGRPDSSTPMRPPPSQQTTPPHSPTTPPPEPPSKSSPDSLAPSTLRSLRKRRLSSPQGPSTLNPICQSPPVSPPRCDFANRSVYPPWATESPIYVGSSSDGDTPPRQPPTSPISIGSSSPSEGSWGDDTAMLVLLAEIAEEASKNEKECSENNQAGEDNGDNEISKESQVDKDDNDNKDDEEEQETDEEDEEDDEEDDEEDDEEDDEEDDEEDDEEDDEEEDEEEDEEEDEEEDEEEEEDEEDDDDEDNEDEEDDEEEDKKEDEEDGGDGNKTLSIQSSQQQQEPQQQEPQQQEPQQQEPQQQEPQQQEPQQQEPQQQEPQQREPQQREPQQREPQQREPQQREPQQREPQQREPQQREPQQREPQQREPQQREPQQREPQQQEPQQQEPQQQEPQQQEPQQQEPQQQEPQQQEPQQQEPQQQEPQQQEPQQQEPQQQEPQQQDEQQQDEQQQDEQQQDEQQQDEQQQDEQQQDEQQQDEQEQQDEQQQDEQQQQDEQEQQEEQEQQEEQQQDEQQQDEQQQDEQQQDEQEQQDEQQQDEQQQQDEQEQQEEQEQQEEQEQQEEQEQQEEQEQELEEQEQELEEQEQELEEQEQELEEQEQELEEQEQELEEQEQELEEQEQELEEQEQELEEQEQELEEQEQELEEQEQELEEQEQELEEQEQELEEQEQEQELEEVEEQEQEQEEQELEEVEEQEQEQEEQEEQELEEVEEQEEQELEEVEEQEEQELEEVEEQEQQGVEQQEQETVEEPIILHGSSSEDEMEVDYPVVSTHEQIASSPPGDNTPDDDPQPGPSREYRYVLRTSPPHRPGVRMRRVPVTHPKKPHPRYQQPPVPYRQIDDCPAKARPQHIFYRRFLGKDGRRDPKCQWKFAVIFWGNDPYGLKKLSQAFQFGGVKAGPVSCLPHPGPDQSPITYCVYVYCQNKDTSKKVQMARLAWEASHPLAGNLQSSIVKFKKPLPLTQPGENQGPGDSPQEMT
RTF Ca sens act: increases calcium sensitivity of human cardiac regulated thin filaments. P19429+P45379. IANBD-labeled TnC RTF fluorescence at EC20 calcium; 0% EC20 calcium, 100% full calcium. 340,000 compounds, 0.24% hits. activation, % at 7.2 µM. AID 493008;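 active = activation above the mean over all tested compounds plus 3 SD, cut at about 30% in these data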;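 note: rise in fluorescence read as greater calcium sensitivity of cardiac thin filaments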
Keap1 Nrf2 FP: disrupts human Keap1 binding to Nrf2 peptide. Q14145. Keap1 Kelch-Nrf2 peptide fluorescence polarization, 1536-well. inhibition, % at 9.4 µM. 340,000 compounds, 0.15% hits. AID 504523; in the data active = inhibition above about 12%;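 note: human Keap1 Kelch domain with fluorescein labeled Nrf2 9mer peptide probe; 0% = neutral control wells and 100% = peptide positive control; higher means more block of Keap1 binding to Nrf2 peptide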
Cardiac RTF inh: cardiac RTF calcium desensitization; IANBD-labeled cardiac RTF, Ca2+ fluorescence; 340,000 compounds, 0.12% hits; P19429+P45379; inhibition, % at 7.15 µM;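 active = inhibition above the mean inhibition of all tested compounds plus 3 SD, cut at about 17% in these data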;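 note: assay run at fixed EC70 calcium of 1.6 mM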
Starred values were filed as active, the others as inactive; i = inactive; x = not tested or not shown; + = active, no number. An excerpt weighted towards active compounds, which were near 0.98% of everything screened.

SMILES	LANA DNA inh	LANA-H2B inh	RTF Ca sens act	Keap1 Nrf2 FP	Cardiac RTF inh
CN(CC(=O)OCC(=O)NCc1ccccc1)S(=O)(=O)c1ccc(F)cc1	0	+	3	-8	-12
Cc1ccc(C)c(OCCC(=O)NCCc2ccc(S(N)(=O)=O)cc2)c1	0	29*	1	-1	7
CCOc1cccc(C2/C(=C(/O)c3ccc4c(c3)CC(C)O4)C(=O)C(=O)N2Cc2cccnc2)c1 (configuration not stated)	-1	2	3	0	-10
COc1ccc(C(Sc2ccccc2)c2ccccc2)cc1OC (configuration not stated)	2	12*	1	-3	-6
CC(C)C(=O)N1CCN(c2ccc(NC(=S)NC(=O)c3cc4ccccc4o3)cc2)CC1	-2	3	1	-4	-6
CCC(=O)N/N=C/c1ccc(-c2ccc([N+](=O)[O-])cc2)o1	3	4	0	1	7
O=C(Nc1ccc(OC(F)F)cc1)c1cc(S(=O)(=O)N2CCOCC2)ccc1N1CCCC1	0	x	-5	0	-6
COc1ccccc1CNC(=O)CSc1nc2nc(C)cc(C)n2n1	0	50*	4	-4	-8
COc1cc(CNCCc2ccccc2)ccc1OCC(N)=O	0	20*	9	-2	-5
O=C(NCCNC(=O)c1ccc(Br)o1)c1cccnc1	-1	0	1	1	-2
Cc1ccc(-n2nnc3c(=O)n(CC(=O)N4CCCC4)cnc32)cc1	0	10*	-4	-2	3
Cc1cc(N2CC(C)OC(C)C2)nc(C(C)C)n1 (configuration not stated)	0	+	11	-3	3
CN(C)c1ccc(/C=C/c2nc3ccccc3c(=O)n2-c2ccc(C(=O)O)cc2)cc1	-1	5	538*	-274	-498
CC(NC(=O)CCNS(=O)(=O)c1cccc2nonc12)c1ccccc1 (configuration not stated)	1	4	-2	0	-9
COc1cccc(NC(=O)COC(=O)c2sccc2C)c1	1	-1	-2	-2	2
c1ccc(CNc2ccc(N3CCOCC3)cc2)cc1	0	17*	9	-4	-6
Cn1c(=O)c(C(=O)NCCO)c(O)c2ccccc21	-1	9.6*	-3	-3	1
COc1ccc([C@H]2CC(=O)C=C(c3ccc4c(c3)sc3ccccc34)C2)cc1	0	-4	-4	-3	0
Cc1cc(NC(=S)NC(=O)c2ccco2)c2ccccc2n1	-1	17*	-2	-6	5
Cc1cccc(N2CCN(C(=O)c3cn4ccccc4n3)CC2C)c1 (configuration not stated)	2	1	4	1	-5
CCNC(=O)C1CC(=O)N(Cc2ccc3c(c2)OCO3)C(=Nc2ccc(OCC)cc2)S1 (configuration not stated)	-1	63*	2	-6	-5
O=C(O)CSc1nc2sc3c(c2c(=O)n1Cc1ccccc1)CCCCC3	-2	2	10	2	-5
COc1ccc2[nH]c3c(=O)n(Cc4ccc(C(=O)N5CCCC5)cc4)c(=S)[nH]c3c2c1	0	2	-2	-4	-6
COc1ccc(N(CC(=O)NCc2ccc3c(c2)OCO3)S(=O)(=O)c2ccc(O)c(C(=O)O)c2)cc1	0	x	-1	3	-1
COC(=O)c1cc2c(=O)c3ccccc3oc2nc1/C=C/N(C)C	-6	6	48*	-9	-41
SMILES	LANA DNA inh	LANA-H2B inh	RTF Ca sens act	Keap1 Nrf2 FP	Cardiac RTF inh
C[C@H](CO)N1C[C@H](C)[C@@H](CN(C)S(=O)(=O)c2ccccc2)Oc2ccc(NC(=O)CCC(F)(F)F)cc2C1=O	-1	28*	2	0	-5
CN(CCOC(=O)c1cccc(F)c1)Cc1ccccc1	0	11*	-3	3	-5
COc1ccc2cc(CCC(C)=O)ccc2c1	1	13*	3	0	-8
O=C1c2cccc3c(N4CCCCC4)ccc(c23)C(=O)N1c1ccccn1	7	32*	9	0	-26
C/C(=N/NC(=O)c1cc(O)c(O)c(O)c1)c1ccc([N+](=O)[O-])cc1	76*	x	0	-2	-3
CCN(CC)C(=O)c1cccc(NC(=O)C2=COCCO2)c1	-8	18*	-3	2	-4
Cc1ccc(NC(=O)Cn2nnc3ccccc3c2=O)cc1	2	2	-2	5	-11
CCNc1ncnc2c1cnn2C1CCCCO1 (configuration not stated)	1	x	3	-1	0
C#CCNC(=O)C1=C[C@@H](c2ccc(C#C)cc2)C[C@@H](OCc2ccc(CO)cc2)O1	0	5	-5	-3	-10
COc1ccc(C2C=C(c3ccc(C)c(C)c3)Nc3ncnn32)c(OC)c1OC (configuration not stated)	-2	5	14	-3	1
O=C(NCc1cccnc1)c1sc2ccccc2c1Cl	0	-3	-2	-2	-8
CCN1CCN(C(=O)Cn2nc(C)c3sc4ccccc4c3c2=O)CC1	0	4	-4	-3	-5
CC(OC(=O)/C=C/c1cccc(Cl)c1)C(=O)NC1CCCCC1C (configuration not stated)	-2	5	-4	-1	5
O=[N+]([O-])c1cccc(Cn2cnc3c(=S)nc[nH]c32)c1	1	x	0	-2	-2
Cc1cc(C)cc(OCC(=O)N/N=C/c2ccccn2)c1	5	8	3	-1	-5
CCC(C(=O)O)P(=O)(c1ccc(Cl)cc1)c1ccc(Cl)cc1 (configuration not stated)	-1	13*	-15	-1	10
O=C1/C(=C\c2cc(Cl)c(O)c(Cl)c2)SC(=S)N1Cc1ccccc1	-22	-17	525*	-35	i
Cc1cc(C)nc(SC2CC(=O)N(c3ccc(C)c(C)c3)C2=O)n1 (configuration not stated)	-1	16*	-9	-6	0
CCCC(=O)NCCc1nc2ccccc2n1C	-1	0	3	-1	3
CC(=O)c1c2c3c(cccc3n(C)c1=O)C(=O)c1ccccc1-2	x	9	x	x	x
Cc1oc(-c2ccccc2Cl)nc1CS(=O)(=O)CC(=O)NCCN1CCOCC1	1	0	5	-7	-3
CN(C)CCOc1ccccc1Cc1ccccc1	2	6.1*	-2	-6	7
COc1ccc(-n2c(=S)[nH]c3cc(C(=O)Nc4ccc(OC)c(OC)c4)ccc3c2=O)cc1	2	126*	-3	1	-4
Cc1ccc2c(c1)N(C(C)C(=O)NCc1cccs1)C(=O)CO2 (configuration not stated)	-1	20*	0	-1	-4
CCC1CCCCN1C(=O)COc1ccc2c3c(c(=O)oc2c1)CCC3 (configuration not stated)	3	32*	4	4	-3
CNc1nnc(SCC(=O)N2c3ccccc3NC(=O)CC2C)s1 (configuration not stated)	1	+	-7	1	4

Source: PubChem BioAssay (several laboratories)
